Experimental data reported in PubChem BioAssay (NCATS).
Results filed as inconclusive are left out. A call without a number means that no potency is given here. Calls of active or inactive are those of the source. Unless noted, the call rests on the fitted dose curve.

Assay: qHTS Assay for Identification of Small Molecule Agonists for NFkB Signaling Pathway. (AID 624478; active means well fitted curve in the direction sought with a large enough effect;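 further: compounds tested together with TNF alpha at its EC50 of 10 pM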)
Settings: NFkB pathway reporter cell assay, agonist mode, cells co-stimulated with 10 pM TNF alpha; series mostly up to 46.1 µM
In short: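 Cells carrying an NFkB response element-driven beta-lactamase gene are co-treated with compound and 10 pM TNF alpha for 5 h, and reporter activity is then read as 460 and 530 nm fluorescence.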

Compound	outcome
CCOC(=O)C1=C[C@@]2(CC)CCCN3CCc4c(n1c1ccccc41)[C@H]32	inactive
CN[C@@H](C)C(=O)N[C@H]1CCCC[C@H]2CC[C@@H](C(=O)N[C@@H](c3ccccc3)c3cn(CCCCc4ccc(CCCCn5cc([C@@H](NC(=O)[C@@H]6CC[C@@H]7CCCC[C@H](NC(=O)[C@H](C)NC)C(=O)N76)c6ccccc6)nn5)cc4)nn3)N2C1=O	inactive
Nc1nccc(-c2ccc3noc(-c4ccc(Cl)cc4)c3c2)n1	inactive
CN([C@@H](Cc1ccc(OS(=O)(=O)c2cccc3cnccc23)cc1)C(=O)N1CCN(c2ccccc2)CC1)S(=O)(=O)c1cccc2cnccc12	inactive
COc1ccccc1[C@H](c1cccc2ccccc12)[C@@](C)(C#N)C(=O)N1CCC(c2cccc(C(F)(F)F)c2)CC1	inactive
Cc1cnc(Nc2ccc(OCCN3CCCC3)cc2)nc1Nc1cccc(S(=O)(=O)NC(C)(C)C)c1	inactive
Cc1cc(Nc2nc(N[C@@H](C)c3ncc(F)cn3)ncc2Cl)n[nH]1	inactive
CCN(CCCO)CCCOc1ccc2c(Nc3cc(CC(=O)Nc4cccc(F)c4)[nH]n3)ncnc2c1	inactive
COc1ccc(CC2=NN3C([C@@H](CCc4ccccc4)[C@@H](C)O)=NC(C)C3C(=O)N2)cc1OC (some centres undefined)	inactive
CC[C@@H](C)[C@H](NC(=O)[C@H](CC1CCCCC1)NC(=O)c1ccno1)C(=O)N1CCC2(CCc3ccccc32)CC1	inactive
CC1(C)SCCN(S(=O)(=O)c2ccc(OCC#CCO)cc2)[C@@H]1C(=O)NO	inactive
CCN(c1ccccc1)c1cc(NC)[n+](C)c(C)n1	inactive
C[C@H](NC(=O)Cc1cc(F)cc(F)c1)C(=O)N[C@@H]1C(=O)N(C)c2ccccc2-c2ccccc21	inactive
CCc1cc(Nc2nccc(-c3c(-c4ccc(OC)c(C(=O)Nc5c(F)cccc5F)c4)nc4ccccn34)n2)c(OC)cc1N1CCC(N2CCN(S(C)(=O)=O)CC2)CC1	inactive
CS(=O)(=O)c1ccc(C(=O)Nc2ccc(Cl)c(-c3ccccn3)c2)c(Cl)c1	inactive
Cc1csc(NC(=O)c2sc3nc4c(c(C(F)(F)F)c3c2N)CCC4)n1	inactive
CNC(=O)c1ccccc1Sc1ccc2c(/C=C/c3ccccn3)n[nH]c2c1	inactive
O=C(C=Cc1ccc(/C=C/C(=O)Nc2ccc(C3=NCCN3)cc2)cc1)Nc1ccc(C2=NCCN2)cc1	inactive
COc1ccc(-c2ccc3c(N4CCOCC4)nc(N4C[C@@H](C)O[C@@H](C)C4)nc3n2)cc1CO	inactive

Compound	outcome
O=C1CCCC2=C1C(c1[nH]ncc1Cl)N=C(Nc1nc3ccccc3o1)N2 (centres undefined)	inactive
Cc1ccc2c(c1)C(=O)[C@@]1(O)CCN(c3ccccc3)C1=N2	inactive
C[C@@H]1C[C@H]2[C@@H]3CCC4=CC(=O)C=C[C@]4(C)C3(F)[C@@H](O)C[C@]2(C)[C@@]1(O)C(=O)CO (some centres undefined)	inactive
COc1cc2c(cc1OC)CN(CCc1ccc(NC(=O)c3cccc4c(=O)c5cccc(OC)c5[nH]c34)cc1)CC2	inactive
O=c1[nH]c(-c2ccc(C(F)(F)F)cc2)nc2c1CSCC2	inactive
CCn1c(-c2nonc2N)nc2cnc(Oc3cccc(NC(=O)c4ccc(OCCN5CCOCC5)cc4)c3)cc21	inactive
O=C1[C@H](Cc2ccc(O)cc2)N2C(=O)CCN(C(=O)NCc3ccccc3)[C@H]2CN1Cc1cccc2ccccc12	inactive
NC(=O)c1ccc(I)c([N+](=O)[O-])c1	inactive
C[C@@H]1CN(Cc2ccc(F)cc2)[C@@H](C)CN1C(=O)c1cc2c(C(=O)C(=O)N(C)C)cn(C)c2cc1Cl	inactive
Cc1cc(-c2nnc3n2CCCCC3)c(C)n1-c1ccc(F)cc1	inactive
O=C(O)CCc1ccc(NCc2cccc(Oc3ccccc3)c2)cc1	inactive
CC(C)OC(=O)C1=CN(C(=O)c2ccc(F)c(F)c2)CC(C)(C)c2c1[nH]c1ccccc21	inactive
CCOc1cc(C(=O)Nc2ccc(Cl)c(-c3nc4ccccc4[nH]3)c2)cc(OCC)c1OCC	inactive
Cn1cc(-c2ccc3nnc(C(F)(F)c4ccc5ncccc5c4)n3n2)cn1	inactive
O=C(O)[C@@H](c1ccc(OCc2ccc3ccccc3n2)cc1)C1CCCC1	inactive
CCCS(=O)(=O)Nc1ccc(F)c(C(=O)c2c[nH]c3ncc(Cl)cc23)c1F	inactive
CCCS(=O)(=O)Nc1ccc(F)c(C(=O)c2c[nH]c3ncc(-c4ccc(Cl)cc4)cc23)c1F	inactive
OCCn1cc(-c2cnc3nnn(Cc4ccc5ncccc5c4)c3n2)cn1	inactive

Assay: qHTS Assay for Identification of Small Molecule Antagonists for NFkB Signaling Pathway. (AID 624479); further: potency means the concentration at half of the fitted maximal effect
Settings: NFkB pathway reporter cell assay, antagonist mode; series mostly up to 38.3 µM

Compound	Potency
CCOC(=O)C1=C[C@@]2(CC)CCCN3CCc4c(n1c1ccccc41)[C@H]32	inactive
CN[C@@H](C)C(=O)N[C@H]1CCCC[C@H]2CC[C@@H](C(=O)N[C@@H](c3ccccc3)c3cn(CCCCc4ccc(CCCCn5cc([C@@H](NC(=O)[C@@H]6CC[C@@H]7CCCC[C@H](NC(=O)[C@H](C)NC)C(=O)N76)c6ccccc6)nn5)cc4)nn3)N2C1=O	inactive
Nc1nccc(-c2ccc3noc(-c4ccc(Cl)cc4)c3c2)n1	3.75 µM (active)
CN([C@@H](Cc1ccc(OS(=O)(=O)c2cccc3cnccc23)cc1)C(=O)N1CCN(c2ccccc2)CC1)S(=O)(=O)c1cccc2cnccc12	inactive
COc1ccccc1[C@H](c1cccc2ccccc12)[C@@](C)(C#N)C(=O)N1CCC(c2cccc(C(F)(F)F)c2)CC1	inactive
Cc1cnc(Nc2ccc(OCCN3CCCC3)cc2)nc1Nc1cccc(S(=O)(=O)NC(C)(C)C)c1	inactive
Cc1cc(Nc2nc(N[C@@H](C)c3ncc(F)cn3)ncc2Cl)n[nH]1	inactive
CCN(CCCO)CCCOc1ccc2c(Nc3cc(CC(=O)Nc4cccc(F)c4)[nH]n3)ncnc2c1	inactive
COc1ccc(CC2=NN3C([C@@H](CCc4ccccc4)[C@@H](C)O)=NC(C)C3C(=O)N2)cc1OC (some centres undefined)	inactive
CC[C@@H](C)[C@H](NC(=O)[C@H](CC1CCCCC1)NC(=O)c1ccno1)C(=O)N1CCC2(CCc3ccccc32)CC1	inactive
CC1(C)SCCN(S(=O)(=O)c2ccc(OCC#CCO)cc2)[C@@H]1C(=O)NO	inactive
CCN(c1ccccc1)c1cc(NC)[n+](C)c(C)n1	inactive
C[C@H](NC(=O)Cc1cc(F)cc(F)c1)C(=O)N[C@@H]1C(=O)N(C)c2ccccc2-c2ccccc21	inactive
CCc1cc(Nc2nccc(-c3c(-c4ccc(OC)c(C(=O)Nc5c(F)cccc5F)c4)nc4ccccn34)n2)c(OC)cc1N1CCC(N2CCN(S(C)(=O)=O)CC2)CC1	inactive
CS(=O)(=O)c1ccc(C(=O)Nc2ccc(Cl)c(-c3ccccn3)c2)c(Cl)c1	inactive
Cc1csc(NC(=O)c2sc3nc4c(c(C(F)(F)F)c3c2N)CCC4)n1	inactive
CNC(=O)c1ccccc1Sc1ccc2c(/C=C/c3ccccn3)n[nH]c2c1	inactive
O=C(C=Cc1ccc(/C=C/C(=O)Nc2ccc(C3=NCCN3)cc2)cc1)Nc1ccc(C2=NCCN2)cc1	inactive
COc1ccc(-c2ccc3c(N4CCOCC4)nc(N4C[C@@H](C)O[C@@H](C)C4)nc3n2)cc1CO	inactive

Compound	Potency
O=C1CCCC2=C1C(c1[nH]ncc1Cl)N=C(Nc1nc3ccccc3o1)N2 (centres undefined)	inactive
Cc1ccc2c(c1)C(=O)[C@@]1(O)CCN(c3ccccc3)C1=N2	inactive
C[C@@H]1C[C@H]2[C@@H]3CCC4=CC(=O)C=C[C@]4(C)C3(F)[C@@H](O)C[C@]2(C)[C@@]1(O)C(=O)CO (some centres undefined)	inactive
COc1cc2c(cc1OC)CN(CCc1ccc(NC(=O)c3cccc4c(=O)c5cccc(OC)c5[nH]c34)cc1)CC2	inactive
O=c1[nH]c(-c2ccc(C(F)(F)F)cc2)nc2c1CSCC2	inactive
CCn1c(-c2nonc2N)nc2cnc(Oc3cccc(NC(=O)c4ccc(OCCN5CCOCC5)cc4)c3)cc21	4.73 µM (active)
O=C1[C@H](Cc2ccc(O)cc2)N2C(=O)CCN(C(=O)NCc3ccccc3)[C@H]2CN1Cc1cccc2ccccc12	inactive
NC(=O)c1ccc(I)c([N+](=O)[O-])c1	inactive
C[C@@H]1CN(Cc2ccc(F)cc2)[C@@H](C)CN1C(=O)c1cc2c(C(=O)C(=O)N(C)C)cn(C)c2cc1Cl	inactive
Cc1cc(-c2nnc3n2CCCCC3)c(C)n1-c1ccc(F)cc1	inactive
O=C(O)CCc1ccc(NCc2cccc(Oc3ccccc3)c2)cc1	inactive
CC(C)OC(=O)C1=CN(C(=O)c2ccc(F)c(F)c2)CC(C)(C)c2c1[nH]c1ccccc21	inactive
CCOc1cc(C(=O)Nc2ccc(Cl)c(-c3nc4ccccc4[nH]3)c2)cc(OCC)c1OCC	inactive
Cn1cc(-c2ccc3nnc(C(F)(F)c4ccc5ncccc5c4)n3n2)cn1	inactive
O=C(O)[C@@H](c1ccc(OCc2ccc3ccccc3n2)cc1)C1CCCC1	inactive
CCCS(=O)(=O)Nc1ccc(F)c(C(=O)c2c[nH]c3ncc(Cl)cc23)c1F	11.9 µM (active)
CCCS(=O)(=O)Nc1ccc(F)c(C(=O)c2c[nH]c3ncc(-c4ccc(Cl)cc4)cc23)c1F	16.8 µM (active)
OCCn1cc(-c2cnc3nnn(Cc4ccc5ncccc5c4)c3n2)cn1	inactive
